Shown are actives, neighbours in structure and some others; about 6.7% of the full set was active somewhere.
C diff growth – C. difficile growth inhibitors, primary screen, HTS. AID 1259249, 2017. Clostridium difficile clinical isolate growth, OD600, 24 h; active compounds read low. hit rate 0.25% among 86,000. growth activity, negative = inhibition, % at 16 µg/mL (by protocol);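 active = mean growth activity at or below -80% and every replicate also at or below -80%; inconclusive = mean at or below -80% but some replicate above -80%; inactive = mean growth activity above -80%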
Pf Dd2 inh – P. falciparum Dd2 growth inhibitors, primary screen, SYBR Green fluorescence, single dose replicates; 72 h; active compounds read low; activity change, % at 10 µM; hit rate 2.3% among 94,000; AID 1159554, 2015; in the data active = activity change below about -80%; inconclusive = no clear call, values can overlap the other calls
T cruzi growth-1 – T. cruzi intracellular proliferation inhibitors, primary screen, cell-based, beta-gal Tulahuen parasites, NIH3T3 host, luminescence. T. cruzi beta-gal in NIH3T3, GalScreen luminescence, 90 h. inhibition, % at 8.34 µM. hit rate 5.9% among 77,000. AID 624255, 2012;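 active = mean inhibition above about 93%, with at least 55% of replicates each passing it, limit read from the data, passing the limit was not always enough; inconclusive = only one of those two conditions holds; inactive = neither condition holds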
T cruzi growth-2 – T. cruzi intracellular proliferation inhibitors, confirmation, cell-based, NIH3T3 host, beta-gal parasite, luminescence, cherry-pick. shares compounds with T cruzi growth-1. T. cruzi beta-gal in NIH3T3, GalScreen luminescence, 90 h. inhibition, % at 8.35 µM. hit rate 72% among 5,600. AID 651739, 2012;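 active = mean replicate inhibition above about 95% and at least 55% of replicates individually reaching it, limit read from the data; inconclusive = only one of the two criteria is met; inactive = neither criterion is met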
T cruzi growth-3 – inhibitors of intracellular T. cruzi replication, confirmation, NIH3T3 host cells, beta-gal parasites, cherry-pick, set 2; inhibition, % at 2.09 µM; T. cruzi beta-gal in NIH3T3, GalScreen luminescence, 90 h; shares compounds with T cruzi growth-1; hit rate 21% among 5,600; AID 651740, 2012;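 active = mean inhibition above about 95%, with at least 55% of replicates also reaching it, limit read from the data; inconclusive = meets just one of the two conditions; inactive = meets neither condition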
NIH3T3 tox – cytotoxicity in mouse NIH/3T3 fibroblasts, confirmation, cytotoxicity control for T. cruzi proliferation inhibitor project, cell-based, cherry-pick, single point. AID 651742, 2012. cytotoxicity (signal decrease), % at 8.35 µM. NIH/3T3 viability, CellTiter-Glo ATP luminescence, 90 h. hit rate 14% among 5,600. shares compounds with T cruzi growth-1;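 active = mean signal decrease across replicates above about 35% based on untreated-well scatter, with enough replicates individually passing, limit read from the data; inconclusive = no rule stated though some were filed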
3T3 cytotox 2 – NIH/3T3 fibroblast cytotoxicity, confirmation, cytotoxicity control, cell-based, cherry-pick, single point, set 2; inhibition, % at 24.9 µM; AID 651744, 2012; hit rate 56% among 5,600; NIH/3T3 viability, CellTiter-Glo ATP luminescence, 90 h; shares compounds with T cruzi growth-1;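 active = mean loss of cell viability signal at or above a set limit, and enough replicates individually reaching it; inconclusive = meets only the mean limit or only the replicate share; inactive = meets neither condition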
Of the large screens only hits and unclear results are named; the others gave an inactive call (follow-up assays come after a bar, where shown); ! = not confirmed by another sample.

N#Cc1cccc(-c2ccc3c(c2)[C@H]2[C@H](CCN2S(=O)(=O)c2ccccc2F)[C@@H](CO)N3)c1	T cruzi growth-1 107 | T cruzi growth-2 inconclusive | T cruzi growth-3 inactive | NIH3T3 tox inactive | 3T3 cytotox 2 55
CNC[C@H]1Oc2cc(C#CCN(C)C)ccc2S(=O)(=O)N([C@@H](C)CO)C[C@@H]1C	none
CCCNC(=O)N1[C@@H](C#N)[C@@H](c2ccc(C#Cc3ccc(F)cc3)cc2)[C@@H]1CO	T cruzi growth-1 103 | T cruzi growth-2 107 | T cruzi growth-3 103 | NIH3T3 tox inactive | 3T3 cytotox 2 inconclusive
C[C@@H]1CN([C@@H](C)CO)S(=O)(=O)c2ccc(-c3ccccc3)cc2O[C@@H]1CN(C)Cc1ccccc1	T cruzi growth-1 121.1 | T cruzi growth-2 102.9 | T cruzi growth-3 105.7 | NIH3T3 tox 47.9 | 3T3 cytotox 2 104.8
CC(C)NC(=O)Nc1ccc2c(c1)C(=O)N([C@@H](C)CO)C[C@H](C)[C@@H](CN(C)Cc1ccc(Cl)c(Cl)c1)OCCCC[C@H](C)O2	none (no result: Pf Dd2 inh, T cruzi growth-1)
CCC(=O)N1CC[C@@H]2[C@@H](CO)N(C)c3ccc(-c4cccc(F)c4)cc3[C@@H]21	none
C[C@@H]1CCCCO[C@H](CN(C)C(=O)Nc2ccc(C(F)(F)F)cc2)[C@H](C)CN([C@@H](C)CO)C(=O)c2cc(NC(=O)CCC(F)(F)F)ccc2O1	none
CNC[C@H]1Oc2cc(C#Cc3ccccc3OC)ccc2S(=O)(=O)N([C@@H](C)CO)C[C@@H]1C	T cruzi growth-1 103 (no result: Pf Dd2 inh) | T cruzi growth-2 106 | T cruzi growth-3 inactive | NIH3T3 tox inconclusive | 3T3 cytotox 2 104
COc1ccc(NC(=O)N(C)C[C@@H]2Oc3ccc(NS(=O)(=O)c4cn(C)cn4)cc3CC(=O)N([C@H](C)CO)C[C@@H]2C)cc1	none
C[C@@H]1CN([C@H](C)CO)C(=O)c2cc(N(C)C)ccc2O[C@@H](C)CCCCO[C@@H]1CN(C)C(=O)CCC(F)(F)F	none
Cn1cnc(S(=O)(=O)N[C@H]2CC[C@@H](CC(=O)Nc3ccc(-c4ccccc4)cc3)O[C@@H]2CO)c1	none
C[C@H](O)C#Cc1cnc2c(c1)C(=O)N([C@@H](C)CO)C[C@@H](C)[C@@H](CN(C)Cc1cccc(F)c1)O2	none
CCCC#Cc1cnc2c(c1)C(=O)N([C@@H](C)CO)C[C@H](C)[C@H](CN(C)C(=O)c1ccccc1)O2	none (no result: T cruzi growth-1)
O=C(N[C@H]1C=C[C@@H](CC(=O)N2CCc3ccccc3C2)O[C@H]1CO)C1CCOCC1	none (no result: T cruzi growth-1)
C[C@H](CO)N1C[C@H](C)[C@H](CN(C)Cc2ccc(C(F)(F)F)cc2)Oc2ccc(NC(=O)C3CC3)cc2CC1=O	none
C[C@@H](NC(=O)[C@H]1[C@H](CO)[C@H]2Cn3c(ccc(C4=CCCC4)c3=O)[C@@H]1N2C(=O)C1CC1)c1ccccc1	none (no result: T cruzi growth-1)
C[C@@H]1CCCCO[C@@H](CN(C)C(=O)Nc2ccc(C(F)(F)F)cc2)[C@H](C)CN([C@H](C)CO)C(=O)c2cc(NC(=O)NC3CCCCC3)ccc2O1	T cruzi growth-1 117 | T cruzi growth-2 104 | T cruzi growth-3 109 | NIH3T3 tox inactive | 3T3 cytotox 2 inactive
C[C@@H]1CN([C@@H](C)CO)S(=O)(=O)c2ccc(C3=CCCCC3)cc2O[C@H]1CN(C)C(=O)c1ccc(F)cc1	T cruzi growth-1 inconclusive | T cruzi growth-2 102.1 | T cruzi growth-3 inactive | NIH3T3 tox 53.9 | 3T3 cytotox 2 25.7
C[C@H]1CN([C@@H](C)CO)C(=O)c2cc(-c3cccnc3)cnc2O[C@@H]1CN(C)Cc1ccc(Oc2ccccc2)cc1	T cruzi growth-1 inconclusive | T cruzi growth-2 106.8 | T cruzi growth-3 inactive | NIH3T3 tox inactive | 3T3 cytotox 2 103.8
C[C@@H]1CN([C@H](C)CO)C(=O)c2cccc(NS(=O)(=O)c3ccc(F)cc3)c2O[C@@H]1CN(C)C	none (no result: T cruzi growth-1)
Cc1noc(C)c1S(=O)(=O)Nc1ccc2c(c1)C(=O)N([C@@H](C)CO)C[C@H](C)[C@@H](CN(C)Cc1ccc(C(=O)Nc3ccccc3N)cc1)O2	none (no result: T cruzi growth-1)
C[C@H]1CCCCO[C@H](CN(C)C(=O)Nc2ccc(C(F)(F)F)cc2)[C@@H](C)CN([C@@H](C)CO)C(=O)c2cc(NC(=O)Nc3ccc4c(c3)OCO4)ccc2O1	Pf Dd2 inh -84.6, T cruzi growth-1 107.2 | T cruzi growth-2 102.1 | T cruzi growth-3 109.9 | NIH3T3 tox inactive | 3T3 cytotox 2 inactive
O=C(C[C@@H]1C[C@H]2c3cc(NC(=O)Nc4ccc(C(F)(F)F)cc4)ccc3O[C@H]2[C@@H](CO)O1)NCCc1ccccc1	none
C[C@H](CO)N1C[C@H](C)[C@@H](CN(C)S(=O)(=O)c2ccc(Cl)cc2)OCCCC[C@H](C)Oc2ccc(NC(=O)Nc3ccc(F)cc3)cc2C1=O	none
N#C[C@@H]1[C@H](c2ccc(C3=CCCCC3)cc2)[C@H](CO)N1C(=O)Nc1ccccc1F	T cruzi growth-1 102 | T cruzi growth-2 110 | T cruzi growth-3 inactive | NIH3T3 tox inactive | 3T3 cytotox 2 inactive
C[C@H](CO)N1C[C@H](C)[C@H](CN(C)Cc2ccc(Oc3ccccc3)cc2)Oc2ccc(NC(=O)Nc3ccc4c(c3)OCO4)cc2CC1=O	none
COc1cccc(S(=O)(=O)N(C)C[C@H]2OCc3cn(nn3)CCCC(=O)N([C@@H](C)CO)C[C@@H]2C)c1	T cruzi growth-1 116! | T cruzi growth-2 inactive | T cruzi growth-3 inactive | NIH3T3 tox inactive | 3T3 cytotox 2 inactive
CCCNC(=O)N1[C@@H](CO)[C@@H](c2ccc(C3=CCCC3)cc2)[C@@H]1CNC(=O)CC	none
C[C@H](CO)N1C[C@H](C)[C@@H](CN(C)C(=O)Nc2ccccc2)Oc2ccc(NS(=O)(=O)c3ccccc3)cc2CC1=O	none
N#C[C@H]1[C@@H](c2ccc(/C=C/c3ccccc3)cc2)[C@@H](CO)N1C(=O)C1CCCC1	T cruzi growth-1 inconclusive | T cruzi growth-2 95 | T cruzi growth-3 inactive | NIH3T3 tox inactive | 3T3 cytotox 2 27
COc1ccc(NC(=O)N2CCCCN3[C@H](CO)[C@@H](c4ccc(-c5ccccc5F)cc4)[C@@H]3C2)cc1	none
CCCNC(=O)N1CC2(C1)CN(C(=O)CC1CC1)[C@H](CO)c1[nH]c3cc(OC)ccc3c12	none (no result: T cruzi growth-1)
CN(C)C(=O)c1ccc(-c2cccc(-c3nc(C(=O)NC4CCCC4)cc4c3[C@H](CCO)N([S@@](=O)C(C)(C)C)C4)c2)cc1	none (no result: C diff growth)
C[C@H](CO)N1C[C@H](C)[C@@H](CN(C)Cc2cccnc2)Oc2cc(-c3cccnc3)ccc2S1(=O)=O	T cruzi growth-1 101! | T cruzi growth-2 inactive | T cruzi growth-3 inactive | NIH3T3 tox inactive | 3T3 cytotox 2 64
O=C(Nc1ccccc1F)N1CCCCN2[C@H](CO)[C@@H](c3ccc(/C=C/c4ccccc4)cc3)[C@H]2C1	T cruzi growth-1 104 | T cruzi growth-2 97 | T cruzi growth-3 inactive | NIH3T3 tox 59 | 3T3 cytotox 2 105

From PubChem
